Screening data deposited in PubChem BioAssay by several laboratories.
NCOA2 inhibitor = human SRC2 (NCOA2) inhibition; HEK293 GAL4-SRC2 luciferase reporter, luminescence; inhibition, % at 9 µM; 370,000 tested, 0.17% active;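 active means inhibition above the mean inhibition of all tested compounds plus 3 SD, set per campaign, cut at about 52% in these data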;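 further: 0% = DMSO treated cells and 100% = cells given Gossypol at 36 µM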
NCOA3 inh = inhibits human SRC3 coactivator; Q9Y6Q9; HEK293 GAL4-SRC3 luciferase reporter, luminescence; inhibition, % at 3.6 µM; 360,000 tested, 0.17% active;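 active means inhibition above a per-campaign cutoff, the mean of all compounds plus 3 SD, cut at about 60% in these data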;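 further: 0% = DMSO-treated cells and 100% = gossypol-treated cells at 36 µM; higher means less SRC3-driven luciferase light from the GAL4 reporter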
COUP-TFII inh = NR2F2 (human) inhibition, primary screen | inhibition, % at 8.6 µM | AID 686940 | HEK293T NGFI-A luciferase reporter, luminescence | 370,000 tested, 0.7% active | P24468;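 active means inhibition above a per-plate cutoff, mean inhibition of test wells between control levels plus 3 SD, cut at about 38% in these data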;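 further: cells cotransfected with COUP-TFII expression vector driving the NGFI-A reporter; 0% = median of COUP-TF2 test wells and 100% = reporter-only cells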
Target sequence (P24468 whole entry, looked up): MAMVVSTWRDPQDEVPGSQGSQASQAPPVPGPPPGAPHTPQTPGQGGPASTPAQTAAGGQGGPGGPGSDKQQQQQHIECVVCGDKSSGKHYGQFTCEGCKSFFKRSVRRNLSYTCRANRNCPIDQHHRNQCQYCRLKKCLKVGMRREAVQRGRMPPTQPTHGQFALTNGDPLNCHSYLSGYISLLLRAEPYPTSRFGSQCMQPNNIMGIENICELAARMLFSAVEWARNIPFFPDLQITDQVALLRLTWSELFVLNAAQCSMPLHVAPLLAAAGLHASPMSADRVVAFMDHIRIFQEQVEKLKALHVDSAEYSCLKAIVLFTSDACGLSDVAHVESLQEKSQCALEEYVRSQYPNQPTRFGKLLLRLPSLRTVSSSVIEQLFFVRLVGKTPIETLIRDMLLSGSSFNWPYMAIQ
SRC1 inh = inhibits human SRC1 coactivator; 360,000 tested, 0.12% active; inhibition, % at 3.6 µM; HEK293 GAL4-SRC1 luciferase reporter, luminescence;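 active means inhibition above the campaign mean plus 3 SD, with each screening campaign given its own cutoff, cut at about 60% in these data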;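 further: 0% = DMSO treated cells and 100% = gossypol at 36 µM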
Efflux pump inh = inhibitors of Candida antifungal efflux pumps expressed in yeast | S. cerevisiae Candida pump triplex, Nile Red efflux | inhibition, % at 10 µM | 330,000 tested, 0.44% active | AID 485275;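 active means plate passing quality check with inhibition over a set limit, or well fluorescence over plate mean plus 4 SD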;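 further: Nile Red retained in pooled yeast measured as flow cytometry median fluorescence; 0% = buffer negative control and 100% = Enniatin B positive control; higher means more Nile Red kept so more efflux inhibition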
NR5A2 inv ag = NR5A2 inverse agonism in reporter assay; HEK293T StAR-luciferase reporter, LRH-1 transfected, 24 h; inhibition, % at 3.6 µM; 360,000 tested, 0.13% active;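 active means inhibition above the mean inhibition of all tested compounds plus 3 SD, cut at about 73% in these data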;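 further: 0% = DMSO wells and 100% = reporter-only cells lacking LRH-1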
Gal4-VP16 ctr = VP16 inhibition counter-screen for COUP-TFII; shares compounds with COUP-TFII inh; HEK293 Gal4-VP16 luciferase reporter, luminescence; inhibition, % at 8.5 µM; 2,500 tested, 25% active; AID 687007; in the data active means inhibition above about 13%
NR2F2 inh conf = confirmation of human COUP-TFII (NR2F2) inhibitors; shares compounds with COUP-TFII inh; HEK293 NGFI-A luciferase reporter, luminescence; inhibition, % at 8.5 µM; 2,500 tested, 45% active; AID 687008;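 active means mean inhibition over three repeats above a set limit taken from the earlier primary screen, cut at about 38% in these data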;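 further: 100% = cells given the luciferase reporter alone without the COUP-TF2 vector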
Numbers without * were called inactive; / = not tested or not shown. A selection: hits, their analogues and other compounds. The true share with any hit is near 1.2%.

SMILES | NCOA2 inhibitor | NCOA3 inh | COUP-TFII inh | SRC1 inh | Efflux pump inh | NR5A2 inv ag | Gal4-VP16 ctr | NR2F2 inh conf
Cc1ccc(NC(=O)C(C)c2cccc(C(=O)c3ccccc3)c2)cc1O (centres undefined) | 0.4 | 14.5 | 48.0* | 4.2 | -0.6 | 27.9 | 8.7 | 33.3
CCc1nnc(NC(=O)c2ccc(OC)cc2OC)s1 | -39.0 | -66.1 | -31.1 | -126.1 | 0.2 | -128.9 | / | /
CCN1C=CC(=C2C(=O)c3ccccc3C2=O)C=C1 | 65.3* | 29.5 | 70.0* | 20.1 | 0.0 | -0.1 | 31.1* | 37.1
CCOC(=O)C1(C)CCN1C(=O)CSc1ccccc1 (centres undefined) | -1.4 | -2.8 | -11.8 | -38.2 | / | -6.7 | / | /
CCC(=O)Nc1cccc(NC(=O)c2ccccc2Br)c1 | -8.1 | -0.3 | -8.2 | -7.7 | -0.3 | 4.2 | / | /
O=C(c1ccccc1)c1c2c(cc3sc4ccccc4[n+]13)-c1cccc3cccc-2c13 | 6.3 | 56.0 | 48.6* | 30.1 | 0.2 | 72.1 | 9.8 | 57.3*
Cc1ccc2c(c1)Sc1c(ccc3ccccc13)N2 | -44.5 | -97.7 | -42.4 | -117.3 | 0.1 | -103.8 | / | /
CCCCCCC(=O)N(O)C1CC(=O)N(c2ccc(Cl)cc2)C1=O (centres undefined) | 30.8 | 9.5 | 52.4* | 11.7 | 0.1 | 6.6 | -6.8 | 38.8*
O=C(N/N=C/c1ccc([N+](=O)[O-])o1)c1ccc2c(c1)OCO2 | 67.0* | -16.5 | 53.9* | -36.1 | -0.1 | 47.8 | 45.1* | 44.4*
O=C(Nc1cccc(Br)c1)c1ccc(CN2CCc3ccccc3C2)cc1 | 22.2 | 0.0 | 53.0* | 9.6 | 0.4 | 30.4 | -24.2 | 32.2
CN(C)CC/C=C1\c2ccccc2Sc2ccc(Cl)cc21 | -4.7 | 3.5 | -6.9 | -1.7 | -0.1 | -6.5 | / | /
CC(C)N1C/C(=C/c2ccsc2)C(=O)/C(=C/c2ccsc2)C1 | -49.0 | 10.6 | 46.9* | 12.5 | 0.3 | 9.4 | 37.9* | 68.0*
Fc1ccc(Br)cc1C1C=C(c2ccc(Br)cc2)Nc2ncnn21 (centres undefined) | -6.1 | 17.4 | 9.0 | -8.8 | 0.2 | 15.7 | / | /
COc1cccc2c1C(=O)c1c(O)c3c(c(O)c1C2=O)CC(O)(C(=O)CO)CC3OC1CC(N(C)C)C(O)C(C)O1 (centres undefined) | 58.0* | 85.0* | 45.2* | 79.2* | / | 97.4* | 28.0* | 27.2
c1ccc(-c2cccc(CNc3nc(-c4ccccn4)nnc3-c3ccccc3)c2)cc1 | / | / | 50.9* | / | / | / | -2.2 | 8.3
COc1ccc(CNC(=O)c2cccc3c(-c4cccc(C(N)=O)c4)coc23)cc1OC | 34.3 | 58.6 | 86.0* | 55.7 | / | 50.6 | -1.2 | 73.5*
Cc1c(C(=O)N(C)CC(=O)Nc2cccc(F)c2)oc2c(Cl)cccc12 | 13.1 | -16.9 | 3.6 | -15.3 | -0.1 | -5.3 | / | /
Cc1sc2ncnc(NCC3(N4CCOCC4)CCCCC3)c2c1C | -5.7 | -3.9 | -11.6 | -3.0 | 0.1 | -18.6 | / | /
N=c1c2c(n(Cc3ccc(Cl)c(Cl)c3)c3c1CCC3)CCCC2 | -45.8 | 67.7* | 63.7* | 62.9* | 0.4 | 95.7* | 16.5* | 46.6*
CCN(C[C@H]1N[C@@](Cc2ccccc2)(C(=O)OC)[C@H]2C(=O)N(C)C(=O)[C@@H]12)C(=O)C1CCCCC1 | -13.7 | -4.2 | -9.8 | -6.1 | 0.8 | 4.9 | / | /
O=C(OCC(=O)N1CCc2ccccc21)c1ccc[nH]c1=O | -28.9 | 12.1 | -16.8 | -9.7 | 0.4 | 8.3 | / | /
Cc1ccc(-c2cc(N)n[nH]2)cc1 | -33.2 | -26.8 | 5.2 | -0.8 | -0.1 | 8.7 | / | /
Cc1c(Cl)ccc2c(C(=O)NCCN3CCCCC3)cc(-c3ccccn3)nc12 | 5.8 | -4.7 | -3.3 | -4.1 | -0.1 | -13.8 | / | /
CC(C)CCNc1nc(N)c([N+](=O)[O-])c(N2CCCCCC2)n1 | 18.6 | 29.5 | 40.9* | 13.4 | -0.1 | -5.5 | -2.6 | 27.8
Cc1ccc(-c2csc(N/N=C/c3ccco3)n2)cc1 | -35.0 | -57.9 | -3.8 | -49.6 | -0.1 | -71.7 | / | /
SMILES | NCOA2 inhibitor | NCOA3 inh | COUP-TFII inh | SRC1 inh | Efflux pump inh | NR5A2 inv ag | Gal4-VP16 ctr | NR2F2 inh conf
CC(C)(C)n1ncc2c(=O)n(CC(=O)OCc3ccccc3)cnc21 | 32.6 | 60.0 | 60.7* | 42.1 | 0.0 | 10.3 | 59.2* | 80.5*
COCCN1CCN(C(=O)c2ccc3nc(Cc4ccc(OC)c(OC)c4)oc3c2)CC1 | 12.2 | 19.8 | 49.3* | 24.0 | -0.3 | 37.5 | -0.3 | 48.5*
Cc1sc2ncnc(NCC3COc4ccccc4O3)c2c1C (centres undefined) | 23.7 | 30.0 | 76.0* | 25.6 | 0.1 | 42.1 | -3.5 | 61.6*
O=S(=O)(C/C(=C/CO)S(=O)(=O)c1ccccc1)c1ccccc1 | 72.1* | -39.4 | 76.1* | -99.3 | 0.2 | -59.2 | 37.5* | 57.9*
COc1ccc2[nH]c(=O)c3c(c2c1)OC(C)(C)C=C3 | 63.3* | 44.4 | 43.7* | 47.1 | -0.2 | 20.1 | 0.4 | 25.4
c1ccc(-c2csc3ncnc(NCC4COc5ccccc5O4)c23)cc1 (centres undefined) | 31.5 | 38.6 | 65.2* | 14.6 | 0.2 | 55.6 | 15.9* | 82.5*
CC1CCc2c(C(=O)Nc3nccs3)csc2C1 (centres undefined) | -28.6 | -61.8 | -17.3 | -35.2 | 0.3 | -78.7 | / | /
COc1cccc2c1C(=O)c1c(O)c3c(c(O)c1C2=O)C[C@@](O)(C(C)=O)C[C@@H]3O[C@H]1C[C@H](N)[C@H](O)[C@H](C)O1 | 27.4 | 81.6* | 54.4* | 5.7 | / | 99.3* | 27.6* | 43.7*
Cc1ccc(NC(=O)C2CCCN(C3=NS(=O)(=O)c4ccccc43)C2)c(O)c1 (centres undefined) | -6.2 | -4.4 | 3.6 | 6.1 | 0.1 | -8.4 | / | /
CC1(C)C=Cc2ccc(O)c(C(=O)/C=C/c3ccccc3)c2O1 | / | / | 44.1* | / | / | / | 17.9* | 17.4
Cc1cc(C)nc(NC(=O)/C=C/c2cccs2)c1 | -24.9 | -33.7 | -68.9 | -49.2 | -0.1 | -126.2 | / | /
N/C(=N\OC(=O)c1cccs1)c1cccc([N+](=O)[O-])c1 | -50.9 | -57.7 | -8.3 | -95.9 | 0.2 | -26.9 | / | /
COCCC(=O)N1CCCC(C(=O)c2ccccc2SC)C1 (centres undefined) | -21.0 | -11.2 | -8.8 | 10.3 | -0.1 | 0.5 | / | /
Cc1ccc(S(=O)(=O)c2cccc(S(=O)(=O)N3CCOCC3)c2)cc1S(=O)(=O)N1CCOCC1 | 7.3 | 3.8 | -5.4 | -5.9 | 0.0 | -2.0 | / | /
CCOC(=O)C1=CCC(c2ccccc2)N(S(=O)(=O)c2ccccc2)C1 (centres undefined) | 13.2 | 11.6 | 15.2 | 19.6 | / | -3.1 | / | /
CCCN1C=CC(=C2C(=O)c3ccccc3C2=O)C=C1 | 85.3* | 66.8* | 85.1* | 47.1 | 0.1 | 28.2 | 72.9* | 84.9*
C=CCNC(=O)c1cnc2n(c1=O)CCS2 | 9.2 | -3.2 | 11.9 | -13.1 | -0.1 | 3.4 | / | /
CCOC(=O)C(C(=O)OCC)C1N=C(N)N=C2Oc3ccccc3N21 (centres undefined) | -19.7 | -16.9 | -22.8 | -14.2 | -0.1 | -6.1 | / | /
